TEAD-YAP block: TEAD-YAP interaction inhibition, primary screen, TEAD-YAP interaction inhibitor project, luminescence, HEK-TIYL cells; TEAD-Gal4/YAP UAS-luciferase luminescence; inhibition, % at 9.12 µM; 640,000 compounds, 1.4% hits; AID 1259422, 2018; in the data active means inhibition above about 32%
GPR151 activ: activators of human GPR151, primary screen, cell-based, PathHunter beta-arrestin, luminescence. PathHunter beta-arrestin GPR151 cells. activation, % at 11.2 µM. 650,000 compounds, 1% hits; in the data active means activation above about 4.9%
Target sequence (Q8TDV0 whole entry, looked up): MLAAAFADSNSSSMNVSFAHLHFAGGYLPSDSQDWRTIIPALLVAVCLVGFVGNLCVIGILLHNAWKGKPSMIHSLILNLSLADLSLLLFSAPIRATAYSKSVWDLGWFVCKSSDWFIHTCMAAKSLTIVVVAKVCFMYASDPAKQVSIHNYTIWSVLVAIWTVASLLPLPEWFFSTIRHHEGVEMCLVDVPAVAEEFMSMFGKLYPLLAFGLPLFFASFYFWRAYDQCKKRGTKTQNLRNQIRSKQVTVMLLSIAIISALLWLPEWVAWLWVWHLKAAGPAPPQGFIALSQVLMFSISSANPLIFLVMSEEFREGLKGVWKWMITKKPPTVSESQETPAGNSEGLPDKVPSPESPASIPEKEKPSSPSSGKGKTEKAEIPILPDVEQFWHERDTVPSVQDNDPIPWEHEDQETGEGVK
FBW7 act: FBW7 E3 ligase activators, primary screen, biochemical, AlphaScreen, human. normalized activity (activation), % at 26.1 µM. 650,000 compounds, 0.13% hits. AlphaScreen FBW7–phospho-cyclin E peptide binding, activator screen. AID 1259310, 2017; in the data active means normalized activity above about 1.9%;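 further: purified mutant Fbw7 with reduced substrate affinity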
MITF primary: MITF inhibitors, primary screen, biochemical, AlphaScreen, human | Microphthalmia-associated transcription factor (Homo sapiens), O75030 | AlphaScreen MITF homodimerization, bead proximity signal | inhibition, % at 2.6 µM | 650,000 compounds, 0.91% hits; in the data active means inhibition above about 50%
MITF inh conf: MITF inhibitors, retest of hits, confirmation, biochemical, AlphaScreen, triplicate. shares compounds with MITF primary. AlphaScreen MITF homodimerization, biotin/His-MITF beads. inhibition, % at 2.6 µM. 4,700 compounds, 16% hits. AID 1259372, 2018;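 active means inhibition above a cutoff derived from the DMSO control wells, cut at about 28% in these data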;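 further: inhibitors lower the bead chemiluminescence by keeping MITF from dimerizing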
AS interf DR: AlphaScreen optical interference compounds, dose response, counter-screen, biochemical, HTS. 480 compounds, 6% hits. AID 1259373, 2018. shares compounds with MITF primary. AlphaScreen optical interference counterscreen, cell-free. IC50, µM; call rule not given here
AS interf ctr: AlphaScreen optical interference compounds, counter-screen for MITF inhibitor project, biochemical, triplicate; shares compounds with MITF primary; LysRS AlphaScreen counterscreen, signal interference; inhibition, % at 2.6 µM; 4,700 compounds, 7.6% hits; AID 1259376, 2018;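 active means inhibition above a cutoff derived from the DMSO control wells, cut at about 30% in these data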
A number is an active result; – = inactive; · = no result given. A selection: hits, their analogues and other compounds. The true share with any hit is near 3.5%.

SMILES | TEAD-YAP block | GPR151 activ | FBW7 act | MITF primary | MITF inh conf | AS interf ctr | others
Cc1ccc(OCCOCCN2CCN(C)CC2)c(C(C)(C)C)c1 | – | – | – | 56 | – | –
Clc1cc(Br)ccc1OCCN1CCNCC1 | – | – | – | 57 | – | –
CCCS(=O)(=O)N1CCN(Cc2nc3ccc(OC)cc3[nH]2)CC1 | – | – | – | 66 | – | –
CCC(C)(C)NC(=O)C1CCN(S(=O)(=O)c2ccc(F)cc2)CC1 | – | – | – | – | · | ·
Cc1cc(N)ccc1NC(=O)CN1CCCC1 | – | – | – | 67 | – | –
CCOC(=O)c1ccc(NC(=O)CN2CCN(CC(=O)c3ccco3)CC2)cc1 | – | – | – | 78.5 | – | –
CC1=C(C(=O)N2CCOCC2)C(c2ccc(Cl)c(Cl)c2)NC(=O)N1 (stereo unspecified) | – | – | – | – | · | ·
O=C(NCCN1Cc2ccccc2OC(c2ccccc2)C1)c1ccc(-n2cnnn2)cc1 (stereo unspecified) | – | – | – | – | · | ·
CCCC1=NN2C(=N)/C(=C/c3ccc(N(C)C)cc3)C(=O)N=C2S1 | – | – | – | – | · | ·
COc1ccc(OC)c(CN2CCN(Cc3ccccc3[N+](=O)[O-])CC2)c1 | – | – | – | 77 | – | –
O=C(O)CCC(NCc1ccco1)C(=O)O (stereo unspecified) | – | – | – | 62 | 56 | – | AS interf DR=–
CC1(C)C2CC=C(COCC(O)CNCc3cccnc3)C1C2 (stereo unspecified) | – | – | – | 62 | – | –
COc1ccc(/C=C2/C(=O)NC(=O)N(Cc3ccccc3)C2=O)cc1OC | – | – | – | – | · | ·
Cc1cc(=O)n(C)c(=O)n1CCCCBr | – | – | – | – | · | ·
Brc1cccc(OCCCCN2CCNCC2)c1 | – | – | – | – | · | ·
CCC(C)NCCOCCOc1ccc(C)cc1Cl (stereo unspecified) | – | – | – | 77 | – | –
Cc1ncc(CO)c(/C=N/Nc2cccc(Cl)n2)c1O | – | – | – | – | · | ·
c1ccc(-c2ccc(SCc3cccnc3)nn2)nc1 | – | – | – | 85.3 | 99.4 | 100.3
Cc1ccc2nc(SCC(=O)O)[nH]c2c1 | – | – | – | – | · | ·
FC(F)(F)c1ccc(CN2CCSCC2)cc1 | – | – | – | 58 | – | –
COc1ccc(NCCCC(=O)N/N=C/c2ccco2)cc1 | – | – | – | – | · | ·
Oc1ccc(CNc2ccccc2Br)c2cccnc12 | – | – | – | 71 | 42 | 87
O=C(CSc1nc2ccc(Nc3nc(N4CCOCC4)nc(N4CCOCC4)n3)cc2s1)NCC1CCCO1 (stereo unspecified) | – | – | – | – | · | ·
O=C(Nc1cnn(C23CC4CC(CC(C4)C2)C3)c1)c1cnn2cc(Br)cnc12 | – | – | – | – | · | ·
COc1ccc(C(=O)Nn2c(-c3ccc(Br)cc3)nc3ccccc3c2=O)cc1OC | – | – | – | – | · | ·
SMILES | TEAD-YAP block | GPR151 activ | FBW7 act | MITF primary | MITF inh conf | AS interf ctr | others
Cc1ccc(-n2c(C)nn(CN3CCOCC3)c2=S)cc1 | – | – | – | – | · | ·
Fc1ccc(CN2CCN(Cc3ccc4ccccc4c3)CC2)cc1 | – | – | – | 79 | – | –
O=c1[nH]c(SCc2ccccc2)nc2c1C1(CCCCC1)Cc1ccccc1-2 | – | – | – | – | · | ·
O=C(c1ccc(F)cc1)N1CCN(Cc2ccc3ccccc3c2)CC1 | – | – | – | 58 | – | –
C/C(=N\N1CCOCC1)c1c(C(F)(F)F)[nH]n(-c2nc3ccccc3s2)c1=O | – | – | – | – | · | ·
CCOc1cc(CN2CCN(Cc3ccc([N+](=O)[O-])cc3)CC2)ccc1OC | – | – | – | 68 | – | –
Cc1ccc(SCCCCN2CCNCC2)cc1 | – | – | – | 61 | – | –
N#CC(C#N)=c1[nH]c2cccc3cccc1c32 | – | – | – | – | · | ·
CN1CCN(C(c2ccc(N(C)C)cc2)c2nnnn2C(C)(C)C)CC1 (stereo unspecified) | – | – | – | – | · | ·
Cc1nc2cnc(-c3cccc(O)c3)cn2c1NC(=O)c1ccco1 | – | – | – | – | · | ·
Cc1ccccc1OCC(O)CNC(C)(C)CO (stereo unspecified) | – | – | – | – | · | ·
CCOC(=O)C1=C(C)N=c2s/c(=C/c3cc(Br)ccc3OC(C)=O)c(=O)n2C1c1ccc(OC)c(OC)c1 (stereo unspecified) | – | – | – | – | · | ·
Oc1cccc(C=Nc2ccc(Br)cc2)c1O | – | – | – | – | · | ·
O=C(c1ccc([N+](=O)[O-])cc1)N1CCN(Cc2cccnc2)CC1 | – | – | – | 74 | – | –
O=[N+]([O-])c1ccccc1CN1CCN(CCOCCO)CC1 | – | – | – | 62 | – | –
O=C(NC1CC1)c1ccc(-c2nc(NCc3cccc(C(F)(F)F)c3)c3ncn(Cc4ccc(C(F)(F)F)cc4)c3n2)cc1 | – | – | – | – | · | ·
COc1cccc(CN2CCN(C(=O)c3cccc(Cl)c3)CC2)c1OC | – | – | – | – | · | ·
CC1CCN(C(C)C(=O)NCc2ccco2)CC1 (stereo unspecified) | – | – | – | 79.8 | – | –
Cc1cc(C(=O)O)ccc1-c1ccc(/C=C2/NC(=O)NC2=O)o1 | – | – | – | 67 | 68 | – | AS interf DR=–
Cc1ccc(OCCCCN2CCNCC2)c(Br)c1 | – | – | – | 56 | – | –
COc1ccc(C2C(C(=O)Nc3ccc(C)cc3)=C(C)Nc3ncnn32)cc1OC (stereo unspecified) | – | – | – | 69 | – | –
CCn1c(SCC(=O)Nc2ccc(Cl)cc2)nc2c(c1=O)SC(C)C2 (stereo unspecified) | – | – | – | – | · | ·
O=C(CCC1(Cc2cccs2)CCC(=O)N1)NCC1(c2ccccc2)CCOCC1 (stereo unspecified) | – | – | – | – | · | ·
CCCCNC(=O)Cn1nnc(-c2ccc(N3CCOCC3)cc2)n1 | – | – | – | – | · | ·
COc1ccc(-n2c(C)cc(/C=c3\sc4nc5ccccc5n4c3=O)c2C)cc1 | – | – | – | – | · | ·
Cc1cc(Br)ccc1OCCCCN1CCNCC1 | – | – | – | 66 | – | –
CCC1CN(CC(=O)NC2C3CC4CC(C3)CC2C4)Cc2cc(OC)ccc2O1 (stereo unspecified) | – | – | – | 60 | – | –
Cc1ccc(CN(Cc2ccco2)C(=S)Nc2ccc(C)cc2)cc1 | – | – | – | – | · | ·
O=C(CNCc1ccccc1F)Nc1ccccc1N1CCOCC1 | – | – | – | 74 | – | –
C/C(=C\CO)CC[C@H](C)CCC[C@H](C)CCCC(C)C | – | – | – | 105 | – | –
